Compounds without any hit were thinned out: in the full panel of roughly 83,000, 20% have a hit.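 Each cell line was grown in a 96-well plate and treated with one concentration of compound for 48 hours. Values below 10 were considered active.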 A number with no mark means an inactive call. Calls of active or inactive are those of the source.
Columns and labels:
Assay in all cases: NCI-60 one-dose screen, 48 h (100 = growth as untreated, 0 = no growth, -100 = all killed)
Details in all cases: 10 µM unless noted
RPMI-8226 leukemia = system: RPMI-8226 leukemia
OVCAR-8 ovarian = system: OVCAR-8 ovarian
OVCAR-5 ovarian = system: OVCAR-5 ovarian
OVCAR-4 ovarian = system: OVCAR-4 ovarian
SK-OV-3 ovarian = system: SK-OV-3 ovarian
IGROV1 ovarian = system: IGROV1 ovarian
OVCAR-3 ovarian = system: OVCAR-3 ovarian
HS 578T breast = system: HS 578T breast
NCI/ADR-RES ovarian = system: NCI/ADR-RES ovarian
T-47D breast = system: T-47D breast
BT-549 breast = system: BT-549 breast
MDA-MB-435 melanoma = system: MDA-MB-435 melanoma
SW-620 colon = system: SW-620 colon
MCF7 breast = system: MCF7 breast
HCT-116 colon = system: HCT-116 colon
HCC-2998 colon = system: HCC-2998 colon
KM12 colon = system: KM12 colon

Compound | growth (RPMI-8226 leukemia) | growth (OVCAR-8 ovarian) | growth (OVCAR-5 ovarian) | growth (OVCAR-4 ovarian) | growth (SK-OV-3 ovarian) | growth (IGROV1 ovarian) | growth (OVCAR-3 ovarian) | growth (HS 578T breast) | growth (NCI/ADR-RES ovarian) | growth (T-47D breast) | growth (BT-549 breast) | growth (MDA-MB-435 melanoma) | growth (SW-620 colon) | growth (MCF7 breast) | growth (HCT-116 colon) | growth (HCC-2998 colon) | growth (KM12 colon)
COC(=O)c1c2c(c(C)[n+]([O-])c1C)C(=O)C(NCc1ccc(F)c(Cl)c1)=CC2=O | 20.6% | -14.5% (active) | 38.2% | -96.4% (active) | 87.2% | 3.18% (active) | -21.3% (active) | 68% | 0.134% (active) | -5.44% (active) | 43.7% | -82.4% (active) | 5.47% (active) | -32.8% (active) | 0.429% (active) | 13.3% | 11.5%
S=C(c1ccc2c(c1)OCO2)N1CCN(c2ccccc2Cl)CC1 | 85.9% | 102% | 97.6% | 98.7% | 102% | 101% | 112% | 107% | 99.7% | 94% | 81.6% | 99.9% | 102% | 103% | 92.3% | 113% | 103%
Nc1n[nH]c(-c2cc(Cl)ccc2O)c1-c1ccccc1 | 91.1% | 91% | 67.4% | 86.3% | 96.7% | 96% | 107% | 85.3% | 79.3% | 85.3% | 112% | 93.6% | 102% | 92.7% | 85.1% | 86.5% | 64.2%
O=C(O)c1ccc2c(c1)CCC2 | 99.8% | 107% | 105% | 107% | 107% | 103% | 119% | 134% | 111% | 106% | 96.6% | 115% | 108% | 100% | 105% | 115% | 113%
CC(=O)OC[C@H]1OC(Sc2sc(C(=O)c3ccc(Br)cc3)c(N)c2-c2nc3ccccc3s2)[C@H](OC(C)=O)[C@@H](OC(C)=O)[C@@H]1OC(C)=O (stereo partly specified) | 43% | 46.1% | 65.7% | 12.9% | 96.6% | 45.6% | 76.2% | 43% | 57.9% | 73.7% | 80.7% | 80.7% | 54% | 62.7% | 18.7% | 75.9% | 78.3%
C[C@H](NC(=O)[C@@H]1CSSC[C@@H](NC(=O)c2nc3ccccc3cc2O)C(=O)NCC(=O)N1C)c1ccccc1 | 22.6% | 26.3% | 45.6% | 94.3% | 71.7% | 71.6% | -51.4% (active) | 33% | 91.5% | -35.6% (active) | 44.3% | 23.9% | -35.4% (active) | -2.09% (active) | 12.8% | 55.1% | 19.8%
COCCN(C(=O)c1ccc(F)cc1F)c1c(N)n(Cc2ccccc2)c(=O)[nH]c1=O | 112% | 112% | 92.2% | 98.9% | 111% | 2.97% (active) | 115% | 107% | 110% | 103% | 135% | 105% | 108% | 108% | 102% | 106% | 105%
CN(c1ccccc1)c1ccc2c(c1)OCCC21CC1Nc1cnccc1C(=O)O (stereo unspecified) | 82.6% | 54.9% | 96.2% | 75.3% | 69.1% | 75.1% | 77.1% | 80.8% | 73.8% | 72.6% | 64.8% | 82.6% | 80.2% | 65.8% | 33% | 68.2% | 64.2%
Cc1ccc(S(=O)(=O)NCC[C@@H]2C[C@H]2c2cc3ccccc3s2)cc1 | 83.4% | 97.3% | 106% | 78.3% | 107% | 101% | 101% | 91.5% | 96.9% | 77.9% | 102% | 104% | 103% | 93.7% | 93.8% | 106% | 96.1%
CN1C(=O)N(C)C2C1NN=c1s/c(=C\c3ccccc3)c(=O)n12 (stereo unspecified) | 61.6% | 60% | 66.6% | 66.6% | 47.6% | 46.4% | 8.76% (active) | 40.7% | 32.5% | 37.9% | 55.5% | -26.1% (active) | 21.7% | 15.4% | 22.5% | 82.5% | 23.3%
COc1ccc(-c2nc(SCC(=O)Nc3nc(-c4ccccc4)cs3)[nH]c(=O)c2C#N)cc1 | 93% | 101% | 84.6% | 109% | 81.6% | 88.3% | 107% | 78% | 95.5% | 84.3% | 92.4% | 101% | 97.4% | 96.4% | 86% | 87.5% | 108%
CCCCC1CCCCN1C(=O)OCC (stereo unspecified) | 118% | 106% | 98.4% | 112% | 99.1% | 112% | 112% | 116% | 113% | 89.2% | 73.9% | 111% | 106% | 107% | 94% | 101% | 123%
CC(=O)n1c(-c2ccc(Cl)cc2)nc2c(c1=O)C(c1ccc(Cl)cc1)c1sc3c(Cl)cccc3c1O2 (stereo unspecified) | 0.984% (active) | -31.5% (active) | -3.95% (active) | 17.3% | -2.53% (active) | 13.2% | -50.4% (active) | -9.23% (active) | -17.2% (active) | -2.51% (active) | -7.92% (active) | -19.6% (active) | -11.1% (active) | 5.59% (active) | -45.9% (active) | -45.4% (active) | -17.4% (active)
Clc1ccc(-c2c3ccc(=[N+]4CCCCC4)cc-3oc3cc(N4CCCCC4)ccc23)cc1 | -41.9% (active) | -50.6% (active) | -90.3% (active) | -82.5% (active) | -95.8% (active) | -77% (active) | -98.3% (active) | -26.1% (active) | -65.7% (active) | -75.3% (active) | -93.5% (active) | -59.9% (active) | -83.8% (active) | -73.9% (active) | -97.3% (active) | -95.6% (active) | -86.9% (active)
CN1CCN(CC(=O)Nc2nc(-c3cccc(NS(=O)(=O)c4cccc5c(N(C)C)cccc45)c3)cs2)CC1 | 24.2% | 87.9% | 86.6% | 61.2% | 93.1% | 86.6% | 74.4% | 75% | 87.3% | 64.3% | 97.1% | 68.4% | 62.6% | 49.9% | 88.4% | 53.6% | 71.4%
O=c1[nH][n+](-c2ccc(Cl)cc2)no1 | 79.2% | 69.9% | 77% | 83.5% | 86.8% | 70.5% | 86.8% | 98.5% | 79.9% | 26.9% | 91.8% | 30.8% | 40.8% | 58.4% | 84.5% | 32.4% | 31.3%
CNC(=O)c1cc(Oc2cccc3nc(Nc4ccc(F)c(Cl)c4)ccc23)ccn1 | 54.1% | 44.8% | 91.9% | 40.1% | 70.1% | 44.5% | 64.6% | 70% | 57.4% | 66% | 62.9% | 60.5% | 20.3% | 35.1% | 17.6% | 101% | 63.5%
O=C(c1ccccc1)c1c(/C=C/c2ccccc2)nc2ccccc2c1/C=C/c1ccc(Br)cc1 | 104% | 102% | 103% | 88% | 96.3% | 103% | 89.4% | 91.3% | 102% | 95.4% | 111% | 99.7% | 98.3% | 82.7% | 87.8% | 115% | 98.7%

Reference: PubChem BioAssay (NCI)
